Source: PubChem
TWEAK Fn14 block – inhibitors of TWEAK-Fn14 signaling, primary screen, luciferase reporter cells, uHTS. TWEAK-stimulated Fn14 reporter cells, luciferase luminescence, 8 h. inhibition, % at 10 µM. hit rate 2% among 360,000; in the data active = inhibition above about 50%
TROY signal inh – inhibitors of TROY-driven NF-kB signaling, primary screen, Q293 LMP1-TROYcd cells, NF-kB luciferase, uHTS. Q293 LMP1-TROYcd NF-kB luciferase reporter, 4 h. inhibition, % at 10 µM. hit rate 0.98% among 360,000. AID 1347056, 2019;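 active = compounds whose plate-normalised and pattern-corrected inhibition of the luciferase reporter signal at the single screening dose is 50% or more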
EBV LMP1 NFkB – EBV LMP1-driven NF-kappaB luciferase reporter inhibitors, primary screen, cell-based, luminescence, single point; LMP1-induced NF-kappaB luciferase reporter cells; inhibition, % at 12.5 µM; hit rate 0.69% among 350,000; in the data active = inhibition above about 41%;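 note: 0% = neutral control wells and 100% = reference inhibitor control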
MITF TRPM1 inh – inhibitors of MITF-dependent TRPM1 promoter reporter, primary screen, cell-based, SK-MEL-5, single point, luciferase. SK-MEL-5 TRPM1 promoter luciferase, 24 h. inhibition, % at 12.5 µM. hit rate 0.83% among 330,000;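 active = mean inhibition across replicates of 60% or more, whatever share of single replicates reaches that level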
Peg3 prom inh-1 – Peg3 promoter-driven luciferase inhibitors, primary screen, cell-based, HeLa, luciferase luminescence | HeLa PEG-Prom luciferase reporter, overnight | inhibition, % at 20 µM | hit rate 1.7% among 360,000 | AID 588405, 2011;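 active = inhibition of at least 50% at 20 µM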
Shn3 3UTR inh – reduction of Shn3 3'UTR firefly luciferase signal, primary screen, Schnurri-3 inhibitor project, cell-based, Clone20 osteoblasts, set 2 | Clone20 osteoblast Shn3 3'UTR firefly luciferase, 24 h | inhibition, % at 12.5 µM | hit rate 0.52% among 360,000 | AID 588674, 2011;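 active = mean inhibition of at least 75% with every replicate also reaching 75%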;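 note: 0% = median of neutral control wells and 100% = pilot-screen positive control compound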
Peg3 prom inh-2 – Peg3 promoter reporter inhibitors, retest, confirmation, cell-based, HeLa, luciferase reporter, single concentration; shares compounds with Peg3 prom inh-1; HeLa PEG-Prom luciferase reporter, luminescence, overnight; inhibition, % at 20 µM; hit rate 84% among 1,300; AID 602417, 2012;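 active = at 20 µM dose, 40% or more inhibition averaged across four replicates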
* hit, by the source's call; nt = not tested or not shown. In the library only some 4.1% were active in any assay of this set; here they are far more common.

SMILES	TWEAK Fn14 block	TROY signal inh	EBV LMP1 NFkB	MITF TRPM1 inh	Peg3 prom inh-1	Shn3 3UTR inh	Peg3 prom inh-2
O=c1[nH]c2ccccc2n1C1CCN(Cc2ccc(-c3[nH]c4cc5ncnc5cc4nc3-c3ccccc3)cc2)CC1	-34	1	nt	nt	nt	nt	nt
CC1=CC(O)C(O)C2(C)C1CC1OC(=O)CC3C(C)C(O)C(=O)C2C13CO (configuration not stated)	11	4	2	18	91*	18	20
O=C1CC(N2CCC(n3c(=O)[nH]c4ccccc43)CC2)C(=O)N1Cc1ccccc1 (configuration not stated)	17	19	5	11	14	-5	nt
COc1ccc(CNCCc2c(C)[nH]c3ccc(OC(F)(F)F)cc23)c(OC)c1	11	12	21	92*	99*	90*	99*
O=C1NC(=O)C(C2CCCCCC2)C(=O)N1	7	0	-2	-2	18	-25	nt
Cc1cccc(C)c1-n1nnnc1C(c1ccccc1OC(F)(F)F)N1CCC(n2c(=O)[nH]c3ccccc32)CC1 (configuration not stated)	33	-9	nt	nt	52*	25	68*
Cc1cccc(CN2CCN(Cc3ccc(Cl)cc3)CC2)c1	20	5	84*	-9	18	15	nt
O=C(CSC1c2ccccc2-c2ccccc21)N/N=C/c1ccccc1O	23	-49	29	43	55*	70	64*
CC(=O)OC1CC2(O)C3CCC4CC(O)CCC4(C)C3CCC2(C)C1C1=CC(=O)OC1 (configuration not stated)	85*	46	72*	71*	97*	-24	99*
C[n+]1c(-c2ccccc2)c2cc(N)ccc2c2ccc(N)cc21	9	0	0	62*	74*	67	nt
ClCC(Br)CBr (configuration not stated)	1	17	-6	-2	-8	14	nt
COc1cccc2c1C(=O)c1c(O)c3c(c(O)c1C2=O)CC(O)(C(C)=NO)CC3OC1CC(N)C(O)C(C)O1 (configuration not stated)	6	8	42*	70*	99*	36	99*
COc1ccc(C(c2nnnn2-c2c(C)cccc2C)N2CCC(n3c(=O)[nH]c4ccccc43)CC2)cc1 (configuration not stated)	10	14	nt	nt	59*	2	48*
CCOc1ccc(-n2c(-c3ccoc3)nc3ccccc3c2=O)cc1	7	2	-3	-5	18	0	nt
COc1ccc2c(c1)C1(C)CCN(C)CC(C1)C2O (configuration not stated)	-3	-13	-1	nt	9	-8	nt
COc1ccc(C)cc1NC(=O)c1c(C)nn(Cc2ccccc2)c1Cl	-12	-2	-2	5	1	14	nt
CCC(c1nnnn1-c1ccc2c(c1)OCCO2)N1CCC(n2c(=O)[nH]c3ccccc32)CC1 (configuration not stated)	29	30	nt	nt	79*	19	80*
c1ccc(-c2cc(-c3ccccc3)[n+](-c3ccccc3)c(-c3ccccc3)c2)cc1	86*	71*	39	92*	111*	16	87*
CN(C(=O)CNC(=O)OCc1ccccc1)c1ccc(Br)cc1C(=O)c1ccccc1Cl	37	9	23	8	35	3	nt
Cc1ccc(-c2cc(-c3ccccc3)cc(-c3ccccc3)[n+]2-c2ccccc2)cc1	104*	84*	32	103*	100*	98*	nt
O=C1NC2C(=CC(O)C(O)C2O)c2cc3c(c(O)c21)OCO3 (configuration not stated)	95*	84*	95*	88*	100*	96*	98*
C[C@H]1[C@@H](c2ccccc2)O[C@@H](c2ccccc2Br)N1C	-7	-17	-10	4	-13	6	nt
O=C1NC(=S)NC(=O)C1=Cc1cccc2cc3ccccc3cc12	0	-28	7	98*	107*	99*	100*
O=C1NC(=S)N(c2ccccc2F)C(=O)/C1=C\c1cccs1	29	17	6	-2	102*	37	83*
O=Cc1cn(Cc2ccc([N+](=O)[O-])cc2)c2ccccc12	3	-1	10	7	91*	15	80*
SMILES	TWEAK Fn14 block	TROY signal inh	EBV LMP1 NFkB	MITF TRPM1 inh	Peg3 prom inh-1	Shn3 3UTR inh	Peg3 prom inh-2
CC(=NCc1ccco1)c1c(O)n(-c2ccccc2)c(=O)[nH]c1=O	-12	-12	-2	-8	-1	17	nt
CC1([N+](=O)[O-])COP(=O)(NCc2cccnc2)OC1 (configuration not stated)	-12	8	-2	6	0	0	nt
O=C1NC(=O)C(=Cc2cccs2)C(=O)N1	-22	14	4	5	16	28	nt
C[C@]12CCC3C(CC[C@H]4C[C@H](O)CC[C@]34C)C1[C@@H](O)C[C@@H]2O (some centres not stated)	5	9	-2	-2	7	-14	nt
COc1ccc(-n2nnnc2C(C2CC2)N2CCC(n3c(=O)[nH]c4ccccc43)CC2)cc1 (configuration not stated)	28	19	nt	nt	58*	-30	58*
O=C(O)CCCc1ccc(N(CCCl)CCCl)cc1	4	-3	17	9	6	25	nt
COc1cccc(C(c2nnnn2C2CCCC2)N2CCC3(CC2)C(=O)NCN3c2ccccc2)c1OC (configuration not stated)	24	10	nt	nt	15	4	nt
Cc1ccc(N2C(=O)NC(=O)/C(=C/C=C/c3ccco3)C2=O)cc1	18	3	-8	73*	86*	78	35
COc1ccc(CCNC2CCCCC2)cc1	-6	-11	-7	5	3	-24	nt
Cc1cccc(C)c1-n1nnnc1C(c1ccccc1)N1CCC2(CC1)C(=O)NCN2c1ccccc1 (configuration not stated)	-24	-12	nt	nt	46	9	nt
COC(=O)C1=C(c2cc3ccccc3s2)C[C@@H]2CC[C@H]1N2C(=O)NCc1ccc(C(F)(F)F)cc1	41	19	-6	1	38	55	nt
Cc1ccc2[nH]c(C)c(CCNCc3cccnc3)c2c1	6	-9	-3	8	-10	-8	nt
